{"source": "PubChem BioAssay", "note": "Unmarked numbers belong to inactive results. How the calls were made is not given here."}
{"target": "Pantothenate synthetase (Mycobacterium tuberculosis (strain ATCC 25618 / H37Rv)) (UniProt P9WIL5)", "sequence (P9WIL5 whole entry, looked up)": "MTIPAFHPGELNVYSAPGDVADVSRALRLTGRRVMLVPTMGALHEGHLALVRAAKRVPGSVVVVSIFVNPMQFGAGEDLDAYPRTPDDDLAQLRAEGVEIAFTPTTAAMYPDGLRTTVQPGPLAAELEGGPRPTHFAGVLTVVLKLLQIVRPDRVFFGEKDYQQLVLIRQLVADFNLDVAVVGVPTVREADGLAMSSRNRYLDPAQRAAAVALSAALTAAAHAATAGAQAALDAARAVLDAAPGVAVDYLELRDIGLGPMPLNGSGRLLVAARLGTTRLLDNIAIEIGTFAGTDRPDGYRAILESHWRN", "experiment": "Recombinant Mtb pantothenate synthetase (PanC) inhibitors, coupled enzyme, confirmatory (AID 375);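 further: 0% = full reaction with vehicle and 100% = no enzyme background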", "conditions": "coupled enzyme assay; at 10 µM, stronger effect = higher value", "units": {"inhibition": "%"}}
{"molecule": "COc1ccccc1N1CCN(C(CNS(=O)(=O)c2cc(F)ccc2F)c2cccnc2)CC1", "note": "(stereo not given)", "inhibition": 0}
{"molecule": "Cc1cc(-c2ccccc2)c2c3c(cn2n1)c(=O)n(C)c(=O)n3C", "inhibition": 0}
{"molecule": "Cc1nc(C)c(C(=O)C2=C(O)C(=O)N(CCN3CCOCC3)C2c2cccnc2)s1", "note": "(stereo not given)", "inhibition": 13}
{"molecule": "Cc1cccc(-c2c3c(=O)n(C)c(=O)n(C)c3cn2-c2ccc(O)cc2)c1", "inhibition": 0}
{"molecule": "CCOc1ccc2oc(-c3ccccc3)c(C(=O)N3CCN(CCO)CC3)c2c1", "inhibition": 0}
{"molecule": "C[C@]12C=CC(=O)C=C1CC[C@@H]1[C@@H]2[C@@H](O)C[C@@]2(C)[C@H]1CC[C@]2(O)C(=O)COC(=O)CCC(=O)O", "inhibition": 0}
{"molecule": "COc1ccc(NC(=O)Cn2nnc(-c3ccccc3F)n2)cc1Cl", "inhibition": 0}
{"molecule": "CCc1nc(N)c(C#N)c(-c2ccc(OC)c(OC)c2)c1C", "inhibition": 2}
{"molecule": "N#CCSc1nc2c(c(C3CC=CCC3)c1C#N)CCC2", "note": "(stereo not given)", "inhibition": 6}
{"molecule": "O=C(CCC(=O)N1CCc2ccccc2C1)N1CCN(S(=O)(=O)c2ccccc2)CC1", "inhibition": 0}
{"molecule": "Cc1cc(C)c(S(=O)(=O)N(C)CC(N)=O)c(C)c1", "inhibition": 0}
{"molecule": "O=C(NCC(=O)N(Cc1cccs1)C(C(=O)NC1CCCC1)c1ccncc1)c1ccco1", "note": "(stereo not given)", "inhibition": 4}
{"molecule": "O=C1CC(c2ccccc2)CC(O)=C1C=NCCCN1CCOCC1", "note": "(stereo not given)", "inhibition": 5}
{"molecule": "CCOC(=O)c1ccc(N2Cc3cc(C)c(C)cc3C2)cc1O", "inhibition": 2}
{"molecule": "Cc1c(Cl)cccc1NC(=O)CCN1CCCCCC1", "inhibition": 0}
{"molecule": "CC(=O)OCC(=O)c1ccc2ccn(C(C)=O)c2c1", "inhibition": 3}
{"molecule": "Nc1[nH]nc2nc(N3CCCC3)nc(-c3ccccc3)c12", "inhibition": 0}
{"molecule": "CCOC(=O)c1cc(C(C)(C)C)oc1CN", "inhibition": 0}
{"molecule": "Cc1nc2sc(C(c3ccco3)N3CCN(c4ccccc4F)CC3)c(O)n2n1", "note": "(stereo not given)", "inhibition": 0}
{"molecule": "O=C(CN1CCN(Cc2ccc3c(c2)OCO3)CC1)N1CCc2[nH]c3ccc(F)cc3c2C1", "inhibition": 0}
{"molecule": "O=C(Cc1nc2ccccc2s1)c1ccc(O)cc1O", "inhibition": 8}
{"molecule": "CCCC(=O)N1CCN(c2ccc(NC(=O)c3ccc(Br)o3)cc2)CC1", "inhibition": 3}
{"molecule": "CCCC(=O)Nc1ccccc1NC(=O)CCC", "inhibition": 0}
{"molecule": "CCOc1ccc2nc(NC(=O)C3CCCN(S(=O)(=O)c4c(C)noc4C)C3)sc2c1", "note": "(stereo not given)", "inhibition": 0}
{"molecule": "COCCNC(=O)CCc1nc(-c2ccccc2)no1", "inhibition": 0}
{"molecule": "O=C(CN1C(=O)NC2(CCCCCC2)C1=O)N1CCC(Cc2ccccc2)CC1", "inhibition": 2}
{"molecule": "COc1ccc(CNc2nc(SCC(=O)NCc3ccco3)nc3ccccc23)cc1", "inhibition": 10}
{"molecule": "Cc1ccc(C(=O)OCC(=O)Nc2ccc3c(c2)OCO3)o1", "inhibition": 4}
{"molecule": "COCCn1nnnc1C(C(C)C)N1CCN(C(=O)c2ccco2)CC1", "note": "(stereo not given)", "inhibition": 0}
{"molecule": "CCOC(=O)N1CCN(C(=O)COc2ccc(S(=O)(=O)NC(C)C)cc2)CC1", "inhibition": 0}
{"molecule": "CCOC(=O)C1CCN(c2c(NCCN3CCN(c4ccccc4)CC3)c(=O)c2=O)CC1", "inhibition": 0}
{"molecule": "O=C(COC(=O)Cc1cccc(C(F)(F)F)c1)NCC1CCCO1", "note": "(stereo not given)", "inhibition": 3}
{"molecule": "CC(C)N(Cc1nc(-c2ccc(Cl)cc2)no1)C(=O)CN(C)S(=O)(=O)c1ccc(Cl)cc1", "inhibition": 0}
{"molecule": "COc1ccc(CCn2c(=N)c(C#N)cc3c(=O)n4ccccc4nc32)cc1", "inhibition": 0}
{"molecule": "COc1ccc(C2C=C(c3ccccc3)Nc3ncnn32)cc1", "note": "(stereo not given)", "inhibition": 4}
{"molecule": "CC(C(=O)Nc1ccccc1-c1ccccc1)N1CCOCC1", "note": "(stereo not given)", "inhibition": 1}
{"molecule": "Cc1ccc(-c2noc(C3CCCN(C(=O)c4ccc(F)cc4F)C3)n2)cc1", "note": "(stereo not given)", "inhibition": 0}
{"molecule": "CCC(=O)N1Cc2ccccc2-c2ccccc2C1=O", "inhibition": 0}
{"molecule": "COc1ccccc1Cn1c(-c2ccco2)nc2nc3ccccc3nc21", "inhibition": 0}
{"molecule": "CCOC(=O)Cc1ccc(NS(=O)(=O)c2ccc(SC)cc2)cc1", "inhibition": 0}
